# From PubChem BioAssay (NCATS)
# Where “and” joins values, the source holds several entries; their conditions need not be identical. Identical values can stand only once. Values without a mark were called inactive. Records with an inconclusive call do not appear. Where a call stands in place of a potency, no number is given. Calls of active or inactive are those of the source. Unless noted, calls come from the whole dose curve; as a rule, active = well fitted curve in the direction sought with a large enough effect; inconclusive = small, poorly fitted or top-dose-only effect, or another doubt; inactive = no such curve, though single readings can be large; an effect the other way counts as inactive or inconclusive.
# Key:
# [1] = biological target: Cytochrome P450 2C9 (Homo sapiens) (UniProt P11712); experiment: qHTS Assay for Inhibitors and Substrates of Cytochrome P450 2C9 (AID 883); note: nearly all actives have a fitted effect of over 60% in size; note: potency is the fitted concentration of half-maximal effect
# Method in brief: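 A luminogenic readout tracked human CYP2C9 (10nM) converting deoxyluciferin (100uM, at KM) in 25mM KPO4 during 60 min at 37C with regenerated NADPH. Values normalized to 57uM sulphaphenazole as complete inhibition.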
# [2] = biological target: Cytochrome P450 2D6 (Homo sapiens) (UniProt P10635); experiment: qHTS Assay for Inhibitors and Substrates of Cytochrome P450 2D6 (AID 891); note: nearly all actives have a fitted effect of over 60% in size; note: potency is the fitted concentration of half-maximal effect;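 for activity change, negative = inhibition: luciferin methyl ether substrate demethylated by CYP2D6 with NADPH regeneration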
# Method in brief: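 Human CYP2D6 (5 nM) with 30 uM Luciferin-ME EGE (at Km) in 100 mM KPO4, compound preincubated 10 min, then NADPH regeneration system for 60 min at room temperature. Luciferin read by luminescence; normalized to 1.43 uM quinidine.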
# [3] = biological target: Cytochrome P450 2C19 (Homo sapiens) (UniProt P33261); experiment: qHTS Assay for Inhibitors and Substrates of Cytochrome P450 2C19 (AID 899); note: nearly all actives have a fitted effect of over 60% in size; note: potency is the fitted concentration of half-maximal effect
# Method in brief: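 NADPH-dependent conversion of Luciferin-H EGE (10uM, at KM) by 5nM enzyme in 50mM KPO4, 60 min at 37C following 10 min compound preincubation. Stopped with luciferin detection buffer; luminescence read after 20 min.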
# [4] = Confirmation and Secondary Assay for Modulators of Hemoglobin Beta Chain Splicing at IVS2 654 locus (AID 910);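 note: per-well total GFP intensity by laser scanning cytometry after 2-day treatment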
# Method in brief: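 HeLa cells stably carrying EGFP interrupted by mutant beta-globin IVS2-654 intron (CMV-driven) were treated with compound for 2 days at 37C; corrected splicing was scored as total peak GFP intensity per well (488 nm excitation, 500-520 nm emission).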
# [5] = Confirmation and Secondary Assay for Modulators of Hemoglobin Beta Chain Splicing at IVS2 705 locus (AID 930);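 note: HeLa cells stably expressing the EGFP-705 splicing reporter; GFP fluorescence per well restored by corrected splicing of the IVS2-705 intron in EGFP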
# Method in brief: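 Stable HeLa line with EGFP disrupted by mutant beta-globin intron 2 (705). Overnight attachment, then 2 days of compound at 37C, 5% CO2. Signal: peak GFP intensity summed over objects 5-250 µm.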
# [6] = biological target: Cytochrome P450 3A4 (Homo sapiens) (UniProt P08684); experiment: qHTS Assay for Inhibitors and Substrates of Cytochrome P450 3A4 (AID 884); note: nearly all actives have a fitted effect of over 50% in size; note: potency is the fitted concentration of half-maximal effect
# Method in brief: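 20 nM human CYP3A4 with 25 uM Luciferin-PPXE (at KM) in 200 mM KPO4, preincubated 10 min with compound; NADPH regeneration started a 60 min RT reaction. Luciferin detected by luminescence, normalized to 57 uM ketoconazole as full inhibition.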
# [7] = qHTS Assay for Identification of Small Molecule Agonists for Hypoxia Response Element Signaling Pathway (AID 914; active = well fitted activation curve with a large enough effect in the signal ratio, with a control signal flat, not every such curve was filed as active; the % refers to the signal ratio; note: potency is the fitted concentration of half-maximal effect); settings: ME-180 (cervical carcinoma) HRE-bla reporter, beta-lactamase ratio, CoCl2, 17 h; activation: stronger effect = higher value
# Method in brief: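 Reporter activity (beta-lactamase, CCF4 460nm/530nm ratio) in HRE-bla ME-180 cells is recorded after 17 h compound exposure with EC50 CoCl2 at 37 degrees Celsius. AC50 values come from titration data.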
# [8] = biological target: Guanine nucleotide-binding protein G(i) subunit alpha-1 (Homo sapiens) (UniProt P63096); experiment: qHTS Assay for Inhibitors of RGS12 GoLoco Motif Activity (Green Fluorophore) (AID 879);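 note: negative values mean loss of peptide binding seen as reduced polarization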
# Method in brief: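 Fluorescence polarization assay: 50 nM Gαi1 with 10 nM FITC-labeled RGS12 GoLoco peptide in 10 mM Tris pH 7.5, 150 mM NaCl, 0.1 mM GDP, 0.05% NP40, 10 min at room temperature with compound.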
# [9] = qHTS Assay for Identification of Small Molecule Antagonists for NFkB Signaling Pathway (AID 895; active = well fitted inhibition curve with a large enough effect in the signal ratio, with a control signal flat, not every such curve was filed as active; the % refers to the signal ratio; note: potency is the fitted concentration of half-maximal effect)
# Method in brief: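 NFkB-bla ME-180 cervical carcinoma cells with beta-lactamase reporter under NFkB response element; compounds added, then TNF alpha at 10 pM final (EC50), 5 h at 37 C. LiveBLAzer substrate 2 h, room temperature; emission 460/530 nm at 405 nm excitation.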
# [10] = biological target: Muscarinic acetylcholine receptor M1 (Rattus norvegicus) (UniProt P08482); experiment: qHTS Assay for Antagonists of Acetylcholine Muscarinic M1 Receptor: Measurement of IP-One Response (AID 944); note: nearly all actives have a fitted effect of over 75% in size
# Method in brief: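 CHO cells stably expressing rat M1, pretreated 10 min with compound, then stimulated 30 min with carbachol at EC80 (200 nM) in LiCl-containing buffer pH 7.4; IP1 accumulation read by HTRF competition (665/620 nm).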
# [11] = biological target: Muscarinic acetylcholine receptor M1 (Rattus norvegicus) (UniProt P08482); experiment: qHTS Assay for Antagonists of Acetylcholine Muscarinic M1 Receptor: Kinetic Measurement of Intracellular Calcium Response (AID 943); note: nearly all actives have a fitted effect of over 75% in size
# Method in brief: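 CHO cells expressing rat M1 receptor, Fluo-4 loaded, preincubated 10 min with compound, then stimulated with EC80 carbachol (100 nM final). Kinetic calcium fluorescence over 4 min; response taken as peak over basal signal.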
# [12] = biological target: Pyruvate kinase (Leishmania mexicana) (UniProt Q27686); experiment: qHTS Validation Assay for Activators of Leishmania Mexicana Pyruvate Kinase (AID 959); settings: purified L. mexicana pyruvate kinase, enzyme activity
# Method in brief: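 Mutant LmPYK (E451W), 0.2 nM, plus 0.5 mM PEP and 0.1 mM ADP in 50 mM imidazole pH 7.2 containing 0.01% Tween 20 and 0.05% BSA. Incubated 1 h at room temperature; luminescence via PKLight, normalized to DMSO.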
# CP297 = experiment: qHTS profiling for inhibitors of Plasmodium falciparum proliferation (AID 504749); note: nearly all actives have a fitted effect of over 60% in size; note: potency is the fitted concentration of half-maximal effect; settings: P. falciparum in erythrocytes, SYBR Green DNA, 72 h; series mostly up to 12.8 µM
# Method in brief: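 Parasite proliferation within erythrocytes, 72 h exposure. Endpoint: SYBR Green I fluorescence after overnight lysis at room temperature. Controls: 0.29 uM artemisinin, DMSO.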
# [13] = biological target: Tyrosyl-DNA phosphodiesterase 1 (Homo sapiens) (UniProt Q9NUW8); experiment: Confirmation Assay for Inhibitors of Tyrosyl-DNA Phosphodiesterase (TDP1) (AID 489007); settings: recombinant human TDP1 enzymatic activity, dose-response; note: potency is the fitted concentration of half-maximal effect; nearly all actives have a fitted effect of over 40% in size
# Method in brief: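 Recombinant human Tdp1 (1 nM final), expressed in E. coli, preincubated 15 min with compound. Then 15 nM 5'-biotin/3'-phosphotyrosine-FITC DNA substrate added for 5 min at room temperature. AlphaScreen beads (10 ug/ml) added for 10 min; cleavage gives signal loss.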
# [14] = S16 Schwann cell PMP22 intronic element beta-lactamase assay (AID 624044; calls by dose curve; note: nearly all actives have a fitted effect of over 15% in size)
# Method in brief: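 Rat S16 Schwann cells with beta-Lac driven by a PMP22 intronic element, compound-treated 24 h at 37 °C. LiveBLAzer FRET B/G read: 460 nm normalized to potassium clavulanate vs DMSO; 535 nm FRET as viability; concentration-effect curves classified.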
# Chain of Muscarinic acetylcholine receptor M1 (Rattus norvegicus) (P08482 whole entry, looked up): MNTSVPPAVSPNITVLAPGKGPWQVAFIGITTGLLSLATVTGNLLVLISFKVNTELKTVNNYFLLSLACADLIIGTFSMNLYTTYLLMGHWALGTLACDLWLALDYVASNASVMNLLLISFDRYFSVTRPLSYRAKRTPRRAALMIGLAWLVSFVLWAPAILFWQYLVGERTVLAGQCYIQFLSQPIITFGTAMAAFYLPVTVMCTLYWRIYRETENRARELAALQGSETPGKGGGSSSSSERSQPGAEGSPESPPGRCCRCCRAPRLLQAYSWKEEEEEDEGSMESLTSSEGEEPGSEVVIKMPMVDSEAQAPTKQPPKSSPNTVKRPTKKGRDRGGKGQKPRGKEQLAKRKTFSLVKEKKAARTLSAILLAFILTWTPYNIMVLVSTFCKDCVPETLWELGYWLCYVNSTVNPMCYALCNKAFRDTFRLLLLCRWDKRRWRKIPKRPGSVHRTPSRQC
# Chain of Cytochrome P450 2C9 (Homo sapiens) (P11712 whole entry, looked up): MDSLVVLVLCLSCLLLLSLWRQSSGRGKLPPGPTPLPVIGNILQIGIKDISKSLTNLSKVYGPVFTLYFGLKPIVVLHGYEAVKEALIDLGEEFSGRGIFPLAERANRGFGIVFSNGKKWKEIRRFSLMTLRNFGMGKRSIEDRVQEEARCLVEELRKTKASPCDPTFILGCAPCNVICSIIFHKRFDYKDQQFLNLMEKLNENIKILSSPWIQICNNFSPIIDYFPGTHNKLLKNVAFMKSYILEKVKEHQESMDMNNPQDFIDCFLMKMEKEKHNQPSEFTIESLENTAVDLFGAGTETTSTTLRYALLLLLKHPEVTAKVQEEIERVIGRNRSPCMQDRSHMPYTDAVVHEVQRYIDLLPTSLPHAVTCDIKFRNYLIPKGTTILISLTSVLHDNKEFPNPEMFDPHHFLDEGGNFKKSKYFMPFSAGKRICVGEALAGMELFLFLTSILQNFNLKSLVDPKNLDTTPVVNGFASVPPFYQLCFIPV
# Chain of Cytochrome P450 2C19 (Homo sapiens) (P33261 whole entry, looked up): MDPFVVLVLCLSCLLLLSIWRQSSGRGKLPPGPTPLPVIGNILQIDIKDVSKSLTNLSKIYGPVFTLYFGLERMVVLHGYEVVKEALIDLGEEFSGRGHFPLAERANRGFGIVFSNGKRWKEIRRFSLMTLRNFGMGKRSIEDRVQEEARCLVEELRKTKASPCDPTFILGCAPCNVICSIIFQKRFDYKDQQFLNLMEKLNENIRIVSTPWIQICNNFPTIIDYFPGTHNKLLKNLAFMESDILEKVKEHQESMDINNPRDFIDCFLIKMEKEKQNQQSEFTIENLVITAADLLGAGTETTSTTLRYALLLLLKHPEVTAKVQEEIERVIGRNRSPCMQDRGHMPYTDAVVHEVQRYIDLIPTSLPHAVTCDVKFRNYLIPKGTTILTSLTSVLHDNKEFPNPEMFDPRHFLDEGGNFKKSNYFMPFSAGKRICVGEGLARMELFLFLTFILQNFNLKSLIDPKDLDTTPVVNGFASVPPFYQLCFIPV
# Chain of Cytochrome P450 2D6 (Homo sapiens) (P10635 whole entry, looked up): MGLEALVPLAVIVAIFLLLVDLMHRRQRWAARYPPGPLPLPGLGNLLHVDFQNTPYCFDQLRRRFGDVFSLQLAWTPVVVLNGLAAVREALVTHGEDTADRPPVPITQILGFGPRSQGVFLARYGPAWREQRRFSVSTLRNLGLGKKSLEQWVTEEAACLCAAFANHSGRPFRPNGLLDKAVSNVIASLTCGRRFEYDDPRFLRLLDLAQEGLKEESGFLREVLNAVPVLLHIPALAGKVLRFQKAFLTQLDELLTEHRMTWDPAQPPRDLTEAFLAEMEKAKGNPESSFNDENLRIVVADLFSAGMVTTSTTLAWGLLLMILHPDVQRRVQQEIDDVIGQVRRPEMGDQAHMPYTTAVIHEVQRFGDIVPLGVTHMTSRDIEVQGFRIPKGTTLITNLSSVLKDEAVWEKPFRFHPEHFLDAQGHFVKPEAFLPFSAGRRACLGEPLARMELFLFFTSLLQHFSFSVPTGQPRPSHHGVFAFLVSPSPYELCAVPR
# Chain of Guanine nucleotide-binding protein G(i) subunit alpha-1 (Homo sapiens) (P63096 whole entry, looked up): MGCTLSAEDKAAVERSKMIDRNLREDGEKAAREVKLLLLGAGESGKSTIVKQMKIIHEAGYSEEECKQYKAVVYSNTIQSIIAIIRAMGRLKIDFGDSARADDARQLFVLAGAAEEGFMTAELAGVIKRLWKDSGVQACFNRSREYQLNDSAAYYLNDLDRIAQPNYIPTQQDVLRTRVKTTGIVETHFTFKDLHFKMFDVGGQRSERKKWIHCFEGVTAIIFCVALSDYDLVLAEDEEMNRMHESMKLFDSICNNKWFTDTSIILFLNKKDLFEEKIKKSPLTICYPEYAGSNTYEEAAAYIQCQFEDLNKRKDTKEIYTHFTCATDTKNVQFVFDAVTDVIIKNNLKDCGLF
# Chain of Cytochrome P450 3A4 (Homo sapiens) (P08684 whole entry, looked up): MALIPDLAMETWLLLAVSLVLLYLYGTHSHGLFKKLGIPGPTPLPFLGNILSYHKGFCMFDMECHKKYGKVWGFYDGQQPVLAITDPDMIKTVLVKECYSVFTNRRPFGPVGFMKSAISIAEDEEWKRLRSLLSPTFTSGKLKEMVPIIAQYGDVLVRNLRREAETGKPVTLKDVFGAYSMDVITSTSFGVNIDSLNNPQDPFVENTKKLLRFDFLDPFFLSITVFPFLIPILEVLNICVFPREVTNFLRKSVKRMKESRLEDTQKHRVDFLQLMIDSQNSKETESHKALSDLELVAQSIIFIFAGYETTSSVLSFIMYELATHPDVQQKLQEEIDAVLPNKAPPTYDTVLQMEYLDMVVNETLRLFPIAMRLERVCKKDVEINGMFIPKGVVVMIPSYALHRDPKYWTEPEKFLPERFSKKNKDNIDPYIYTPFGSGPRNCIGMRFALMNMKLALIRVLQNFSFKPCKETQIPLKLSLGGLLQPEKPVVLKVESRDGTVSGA
# Chain of Pyruvate kinase (Leishmania mexicana) (Q27686 2-499 E452W): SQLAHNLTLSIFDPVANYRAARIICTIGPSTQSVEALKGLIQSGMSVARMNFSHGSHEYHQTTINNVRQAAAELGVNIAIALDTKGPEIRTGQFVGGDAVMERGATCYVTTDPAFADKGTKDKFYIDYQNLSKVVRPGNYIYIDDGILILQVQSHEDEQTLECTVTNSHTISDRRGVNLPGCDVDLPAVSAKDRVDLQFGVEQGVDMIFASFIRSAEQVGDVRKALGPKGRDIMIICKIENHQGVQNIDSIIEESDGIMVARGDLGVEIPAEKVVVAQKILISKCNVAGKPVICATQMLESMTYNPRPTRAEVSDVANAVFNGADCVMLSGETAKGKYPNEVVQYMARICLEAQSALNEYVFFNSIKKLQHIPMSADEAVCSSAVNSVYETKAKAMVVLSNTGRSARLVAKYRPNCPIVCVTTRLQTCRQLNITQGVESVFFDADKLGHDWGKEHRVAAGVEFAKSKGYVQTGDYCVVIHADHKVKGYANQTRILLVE
# Chain of Tyrosyl-DNA phosphodiesterase 1 (Homo sapiens) (Q9NUW8 whole entry, looked up): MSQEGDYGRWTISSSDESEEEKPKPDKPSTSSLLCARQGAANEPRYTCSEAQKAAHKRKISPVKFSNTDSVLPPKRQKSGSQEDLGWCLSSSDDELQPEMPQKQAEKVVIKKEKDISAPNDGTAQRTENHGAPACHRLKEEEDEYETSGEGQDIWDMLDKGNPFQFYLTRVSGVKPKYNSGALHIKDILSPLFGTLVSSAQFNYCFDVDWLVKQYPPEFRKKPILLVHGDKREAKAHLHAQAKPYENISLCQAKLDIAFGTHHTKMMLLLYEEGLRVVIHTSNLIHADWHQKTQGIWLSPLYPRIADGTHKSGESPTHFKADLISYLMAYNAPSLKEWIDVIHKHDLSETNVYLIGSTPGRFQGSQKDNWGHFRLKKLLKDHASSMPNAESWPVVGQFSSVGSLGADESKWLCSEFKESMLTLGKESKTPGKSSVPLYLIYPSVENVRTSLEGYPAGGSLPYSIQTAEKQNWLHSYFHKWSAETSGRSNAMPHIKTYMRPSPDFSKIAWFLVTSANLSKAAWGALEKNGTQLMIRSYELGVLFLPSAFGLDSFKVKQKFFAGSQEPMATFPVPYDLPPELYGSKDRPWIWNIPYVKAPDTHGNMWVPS
compound,measurement,setting,value
FC(F)(F)c1cc(CN2CC[C@@]3(CCCNC3)C2)cc(C(F)(F)F)c1,Potency,[1],inactive
same,Potency,[2],inactive
same,Potency,[3],inactive
N#Cc1ccccc1-c1cncnc1NCc1cccnc1,Potency,[4],inactive
same,outcome,[5],inactive
CS(=O)(=O)Nc1cccc(-c2nc(N3CCNCC3)c3ccccc3n2)c1,Potency,[4],inactive
same,outcome,[5],inactive
COc1cccc(-c2nc(N3CCNCC3)c3ccccc3n2)c1,Potency,[4],inactive
Cc1ccccc1-c1cncnc1NCCN1CCOCC1,Potency,[6],1.58 µM (active)
same,Potency,[4],inactive
same,Potency,[7],3.16 µM (active)
same,outcome,[5],inactive
Cc1noc(C)c1C(=O)N1CCC[C@@]2(CCN(Cc3cc(C(F)(F)F)cc(C(F)(F)F)c3)C2)C1,Potency,[3],inactive
COc1ccccc1-c1nccc(NCc2cccc(C)c2)n1,Potency,[6],6.31 µM (active)
same,Potency,[2],1.58 µM (active)
same,outcome,[5],inactive
O=C(c1cnccn1)N1CCC2(CCCN(c3cccc(-c4ccccc4)c3)C2)CC1,Potency,[6],2 µM (active)
O=C(c1cc(C(F)(F)F)cc(C(F)(F)F)c1)N1CCC2(CC1)CCN(c1ncccn1)CC2,Potency,[1],inactive
same,activation,[7],1.37%
COc1ccccc1CN1CC[C@@]2(CCCN(C(=O)c3ccco3)C2)C1,Potency,[2],0.501 µM (active)
same,activation,[7],6.4%
CN(C)Cc1ccccc1-c1ccc2ncnc(NCc3cccs3)c2c1,Potency,[4],inactive
same,outcome,[5],inactive
CN(C)C(=O)c1ccc(-c2nc(NCc3cccnc3)c3ccccc3n2)cc1,Potency,[4],inactive
same,Potency,[7],3.16 µM (active)
COc1ccc(-c2nc3cnc(N4CCNCC4)nc3n(C3CC3)c2=O)cc1,Potency,[1],7.94 µM (active)
same,Potency,[7],3.16 µM (active)
Cc1ccccc1-c1cncnc1N1CCNCC1,Potency,[4],inactive
same,outcome,[5],inactive
c1ccc(Nc2ncnc3ccc(-c4ccc5c(c4)OCO5)cc23)cc1,Potency,[6],2.51 µM (active)
same,Potency,[2],0.126 µM (active)
same,outcome,[5],inactive
Cc1noc(C)c1-c1nccc(N2CCNCC2)n1,Potency,[4],inactive
same,outcome,[5],inactive
O=c1c(-c2cc(F)cc(F)c2)nc2cnc(Oc3ccccc3)nc2n1C[C@H]1CCCO1,activation,[7],3.51%
CN(C)c1ccc(-c2ccc3ncnc(NCc4ccccc4)c3c2)cc1,Potency,[6],2.51 µM (active)
same,Potency,[3],7.94 µM (active)
same,outcome,[5],inactive
CN(C)C(=O)c1ccc(-c2ccc3ncnc(NCc4cccnc4)c3c2)cc1,Potency,[4],inactive
c1ccc2c(N3CCNCC3)nc(-c3ccoc3)nc2c1,Potency,[4],inactive
same,outcome,[5],inactive
CN1CCN(c2ccnc(-c3ccccc3C(F)(F)F)n2)CC1,Potency,[4],inactive
same,outcome,[5],inactive
CN(C)Cc1ccccc1-c1cncnc1NCc1ccccc1,Potency,[4],inactive
same,outcome,[5],inactive
COc1ccccc1CNc1ncnc2ccc(-c3ccc(N(C)C)cc3)cc12,Potency,[6],2 µM (active)
same,outcome,[5],inactive
Cn1cccc1C(=O)N1CCC2(CC1)CN(C(c1ccccc1)c1ccccc1)C2,Potency,[2],3.16 µM (active)
Cc1cccc(CNc2ccnc(-c3cccc(NS(C)(=O)=O)c3)n2)c1,Potency,[4],inactive
same,outcome,[5],inactive
CC[C@@]12CCCN3CCc4c(n(c5ccccc45)C(=O)C1)[C@H]32,Potency,[2],20 nM (active) and 63.1 nM (active) and 251 nM (active)
same,Potency,[3],7.94 µM (active)
Cc1cccc(CNc2cc(-c3cccc(NS(C)(=O)=O)c3)ncn2)c1,"activity change, negative = inhibition",[1],33.9% [at 2.29 µM]
same,Potency,[6],2 µM (active)
same,Potency,[4],inactive
same,outcome,[5],inactive
COc1ccccc1CNc1ncncc1-c1ccc(N(C)C)cc1,Potency,[4],inactive
same,outcome,[5],inactive
O=C(c1cnccn1)N1CCC2(CCN(Cc3ccncc3)CC2)CC1,activation,[7],2.3%
Cc1cccc(C)c1OC[C@H](C)N,Potency,[8],inactive
same,Potency,[1],inactive
same,Potency,[6],inactive
same,Potency,[9],0.794 µM (active)
same,activation,[7],-2.33% and -23.1%
same,Potency,[10],inactive
CC(=O)OCC1=C(C(=O)O)N2C(=O)[C@@H](NC(=O)Cc3cccs3)[C@@H]2SC1,Potency,[8],inactive
same,activation,[7],-3.21% and -0.503%
same,Potency,[11],inactive
same,Potency,[10],inactive
same,Potency,[12],25.1 µM (active)
N[C@H](C(=O)N[C@@H]1C(=O)N2C(C(=O)O)=C(Cl)CS[C@@H]12)c1ccccc1,Potency,[9],inactive
same,Potency,[11],inactive
CC(C)(C)NC[C@H](O)c1cc(O)cc(O)c1,Potency,CP297,inactive
NC(=O)c1cc[n+](CC2=C(C(=O)O)N3C(=O)[C@@H](NC(=O)[C@H](c4ccccc4)S(=O)(=O)[O-])[C@@H]3SC2)cc1,Potency,[9],inactive
same,Potency,[11],inactive
same,Potency,[12],3.16 µM (active)
same,Potency,[13],12.6 µM (active)
same,outcome,[14],inactive
same,Potency,CP297,6.42 µM (active)
O=C(O)CNC(=O)[C@@H](CS)Cc1ccccc1,Potency,[9],inactive
same,Potency,[11],inactive
C=CCc1ccccc1OC[C@H](O)CNC(C)C,Potency,[8],inactive
same,Potency,[2],6.31 µM (active)
same,Potency,[9],3.16 µM (active)
same,Potency,[10],inactive
O=C(C1CCCCC1)N1CC(=O)N2CCc3ccccc3[C@@H]2C1,Potency,[1],inactive
same,Potency,[2],inactive
same,outcome,[14],inactive
CCn1cc(C(=O)O)c(=O)c2cc(F)c(N3CCN[C@@H](C)C3)c(F)c21,Potency,[10],inactive
same,outcome,[14],inactive
same,Potency,CP297,inactive
Cn1c(=O)c(-c2ccccc2)nc2cnc(N3CCNCC3)nc21,Potency,[7],3.16 µM (active)
